Source: PubChem (Sanford-Burnham Center for Chemical Genomics)
The entries come from a sample that favours hits as a whole.
ER stress death – ER stress cell death inhibition | hit rate 0.33% among 48,000 | relative survival (cellular ATP), % at 15 µg/mL (by protocol) | AID 1010 | CSM14.1 thapsigargin ER stress survival, ATP luminescence;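 active = survival measured by cellular ATP above 50% at 15 µg/ml in the first screen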;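 note: cell death triggered by about 15 µM thapsigargin; ATP read 24 h after thapsigargin was added; plate controls were thapsigargin with DMSO for no effect and DMSO without thapsigargin for full effect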
* hit, by the source's call.

SMILES	ER stress death
Cc1ccc(S(=O)(=O)N/N=C/c2cccc(OS(=O)(=O)c3cccc([N+](=O)[O-])c3)c2)cc1	12
O=C1CCCC2=C1C(c1ccc(O)cc1)Nc1ccc(C(=O)c3ccccc3)cc1N2 (stereo unspecified)	-4
COc1ccccc1C1CC(=O)NC(SCc2ccccc2)=C1C#N (stereo unspecified)	7
O=C(c1ccc([N+](=O)[O-])cc1)N1CCN(Cc2cccc(Oc3ccccc3)c2)CC1	69*
COc1ccc(C=C2C(=O)NC(=O)N(c3cccc(OC)c3)C2=O)cc1	5
CCC(=O)N1c2ccccc2NC2=C(C(=O)CC(c3ccc(OC)cc3)C2)C1c1ccccc1 (stereo unspecified)	-1
CSc1nnc2c(n1)OC(c1cccc([N+](=O)[O-])c1)Nc1ccccc1-2 (stereo unspecified)	12
COc1cc(CN2CCN(C(=O)c3ccc(-c4ccccc4)cc3)CC2)cc(OC)c1OC	75*
Cc1ccc(N[C@@H]2C[C@H](O)[C@@H](CO)O2)cc1C	-1
O=c1nc(-c2ccc(Cl)cc2)c2cc(Cl)ccc2[nH]1	2
COCCCNC(=O)COc1ccccc1C	9
CCOC(=O)/C(C(C)=O)=C(\C=C\N(C)C)N(C)C	-7
N#C/C(=C\c1ccc(-c2cccc(C(F)(F)F)c2)o1)c1ccc(Cl)cc1	3
O=C(NCc1ccncc1)C(=O)Nc1nc(C23CC4CC(CC(C4)C2)C3)cs1	88*
CCOC(=O)c1c(-c2ccc(OC)cc2)csc1NC(=O)C(C)C	5
CCOc1ccc(Nc2nc(-c3c(C)nc4cc(C)ccn34)cs2)cc1	96*
COc1ccc(/C=c2\sc3nnc(-c4ccccc4)n3c2=O)c(OC)c1	6
COc1ccc(C2CC(C(F)(F)F)n3ncc(C(=O)Nc4ccc(F)cc4F)c3N2)cc1OC (stereo unspecified)	3
CC(C)(C)NC(=O)c1cc(NC(=O)c2cccs2)cc(NC(=O)c2cccs2)c1	4
CCN(C(=O)c1cc(OC)c(OC)c(OC)c1)c1ccccc1	6
O=C(N/C(=C/c1cccs1)c1nc2ccccc2[nH]1)c1ccccc1	-2
CCOc1cc(C2Nc3ccccc3NC3=C2C(=O)CC(c2ccc(OC)cc2)C3)cc(Br)c1O (stereo unspecified)	64*
Cc1ccc(N(Cc2ccc(C(=O)N/N=C/c3ccc(OC4CSC4)cc3)cc2)S(C)(=O)=O)cc1C	43
O=C(N/N=C/c1ccc(Cl)c([N+](=O)[O-])c1)/C(=C\c1ccc2c(c1)OCO2)NC(=O)c1ccccc1	81*
COc1ccc(C2CC(=O)C3=C(C2)Nc2ccccc2NC3c2ccccc2)cc1 (stereo unspecified)	19
SMILES	ER stress death
O=C(Nc1cccc(NC(=O)c2cccc3ccccc23)c1)c1ccc(Cl)cc1Cl	9
O=C(NCCO)C(=O)Nc1nc(C23CC4CC(CC(C4)C2)C3)cs1	1
Cc1ccc(-n2c(C)cc(/C=N/NC(=O)c3ccncc3)c2C)cc1C	67*
O=C(CC(=S)c1cccs1)c1ccncc1	61*
CCOc1cc(C2Nc3ccccc3NC3=C2C(=O)CC(c2ccccc2)C3)cc(Br)c1O (stereo unspecified)	35
COc1ccccc1OCC(=O)Nc1ccc(N(C)C)cc1	9
COc1ccc(C2CC(=O)C3=C(C2)Nc2ccccc2NC3c2ccc(OCc3ccccc3)c(OC)c2)cc1 (stereo unspecified)	0
CCC(Oc1ccccc1)C(=O)N1CCN(C(c2ccccc2)c2ccccc2)CC1 (stereo unspecified)	47
Cn1c(=O)[nH]c2nc(-c3ccccc3)[nH]c2c1=O	-8
O=C1c2cccc3cccc(c23)C(=O)N1CCN1CCN(CC(O)c2ccc([N+](=O)[O-])cc2)CC1 (stereo unspecified)	8
O=C1c2ccccc2C(=O)N1CC#CCN1CCN(C(c2ccccc2)c2ccccc2)CC1	68*
CC1(C)C(=O)N(Cc2ccccc2)c2ccccc2N1C(=O)c1ccc([N+](=O)[O-])cc1	4
CCC(=O)N1c2ccccc2NC2=C(C(=O)CC(c3ccccc3)C2)C1c1cccc(Br)c1 (stereo unspecified)	1
COc1ccc(NCC(O)Cn2c3ccc(Br)cc3c3cc(Br)ccc32)c(OC)c1 (stereo unspecified)	9
COc1ccc(C2CC(=O)C3=C(C2)Nc2ccccc2NC3c2ccccc2Br)cc1 (stereo unspecified)	8
COc1ccc(C(=O)N2CCN(Cc3cccc(Oc4ccccc4)c3)CC2)cc1OC	53*
Cc1cc(C)cc(NC(=O)COc2cccc(Cl)c2)c1	8
COc1ccc(C2CC(=O)C3=C(C2)Nc2ccccc2NC3c2cc3c(cc2Cl)OCO3)cc1 (stereo unspecified)	7
COc1ccc(C(=O)Nc2nc(C34CC5CC(CC(C5)C3)C4)cs2)cc1	8
COc1ccc(C(=O)N2CCN(Cc3cccc(Cl)c3)CC2)cc1	5
O=C(c1ccc(-c2ccccc2)cc1)N1CCN(C2CCN(Cc3ccccc3)CC2)CC1	-10
O=C(c1ccc([N+](=O)[O-])cc1)N1CCN(Cc2cccc3ccccc23)CC1	63*
COc1ccc(C2CC(=O)C3=C(C2)Nc2ccccc2NC3c2ccc3ccccc3c2)cc1 (stereo unspecified)	50*
CC(C)(C)c1cc(C(=O)N/N=C/c2ccc(O)cc2O)n(-c2ccccc2)n1	5
O=C(NCc1ccncc1)c1cccs1	18
SMILES	ER stress death
COc1cc(OC)c(OC)cc1CN1CCN(C(=O)c2ccc(-c3ccccc3)cc2)CC1	6
CC1(C)CC(NC(=O)C(=O)Nc2ccccc2)CC(C)(C)N1	-1
O=C1CC(c2ccccc2)CC2=C1C(c1ccc(Cl)c(Cl)c1)Nc1ccccc1N2 (stereo unspecified)	6
COC(=O)C1=C(C)NC2=C(C(=O)CC(c3ccc4c(c3)OCO4)C2)C1c1ccccc1F (stereo unspecified)	8
CCOc1ccc(C(=O)Nc2ccc(Cc3ccncc3)cc2)cc1Cl	35
COc1ccc(NC(=O)c2cc(-c3ccc(OC)cc3OC)nc3ccccc23)c(OC)c1	4
CCOC(=O)/C(=C/C=C/N(C1CCCCC1)C1CCCCC1)C(C)=O	50*
CC1=NN(c2nc(-c3ccc(Cl)c(Cl)c3)cs2)C(=O)C1C (stereo unspecified)	-3
CC(C)N1C(=O)/C(=C/C=C/c2ccc([N+](=O)[O-])cc2)SC1=S	-4
COc1ccc(C(NC(=O)c2ccccc2)c2ccc3cccnc3c2O)cc1 (stereo unspecified)	7
CCOCCOC(=O)c1ccc(NC(=O)COc2ccc(Br)cc2)cc1	7
Cn1/c(=N/N=C/c2c(O)ccc3ccccc23)sc2ccccc21	8
Cc1ccn2c(-c3csc(Nc4cccc(O)c4)n3)c(C)nc2c1	40
CCOC(=O)c1c(NC(=O)CCc2ccccc2)sc(C(=O)Nc2cc(C(F)(F)F)ccc2Cl)c1C	-2
CC(C)(C)N1C(=O)c2ccc(C(=O)c3ccc(C(=O)O)cc3)cc2C1=O	7
O=C(c1ccc([N+](=O)[O-])cc1)N1CCN(Cc2ccccn2)CC1	7
Cc1ccccc1CC1S/C(=N\N=C\c2ccc(N(C)C)cc2)NC1=O (stereo unspecified)	-2
O=C1CC(c2ccccc2)CC2=C1C(c1ccc(O)cc1)Nc1ccc(C(=O)c3ccccc3)cc1N2 (stereo unspecified)	106*
COc1cccc(N(CC(=O)Nc2cc(Cl)cc(Cl)c2)S(=O)(=O)c2ccccc2)c1	3
CC(C)(C)c1ccc(OCC(=O)Nc2nccs2)cc1	0
CCC(=O)N1c2ccccc2NC2=C(C(=O)CC(c3ccccc3)C2)C1c1ccc(F)cc1 (stereo unspecified)	106*
Cc1ccc(C2Nc3ccccc3NC3=C2C(=O)CC(c2ccc(Cl)cc2)C3)cc1 (stereo unspecified)	4
CCOC(=O)c1cnn2c(C(F)(F)F)cc(-c3ccc(OC)c(OC)c3)nc12	17
CCc1ccc(-n2c(C)cc(/C=N/NC(=O)c3ccncc3)c2C)cc1	31
CCOC(=O)c1c(NC(=O)c2c(-c3ccccc3Cl)noc2C)sc2c1CCCC2	8
O=C(C(c1ccccc1)c1ccccc1)N1CCN(Cc2ccccc2[N+](=O)[O-])CC1	92*
CC(=O)Nc1ccc(S(=O)(=O)N/N=C/c2ccco2)cc1	4
CC(=O)c1cccc(Oc2ncnc3sc4c(c23)CCCC4)c1	10
